Measured potencies and affinities stand elsewhere. Active and inactive are the calls of the source.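 The calls were made as follows: active = fitted half-maximal dose no more than twice the top valid tested dose, for compounds that lower signal; inconclusive = fit invalid, or curve flat with activity between -70 and -30; inactive = potency past limit, curve flat within ±30, or signal increasing.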

In the assay the target is NAD-dependent protein deacylase sirtuin-5, mitochondrial (Homo sapiens) (UniProt Q9NXA8). Description: SIRT5 deacylase inhibitors, dose response, biochemical, fluorescence imaging, cherry-pick, set 6 (AID 720597).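 Also: lower AMC signal can also come from blocking the trypsin step.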 Particulars: Purified SirT5, succinyl-peptide-AMC/trypsin fluorescence; series mostly up to 15 µM.
Chain of NAD-dependent protein deacylase sirtuin-5, mitochondrial (Homo sapiens) (Q9NXA8 whole entry, looked up): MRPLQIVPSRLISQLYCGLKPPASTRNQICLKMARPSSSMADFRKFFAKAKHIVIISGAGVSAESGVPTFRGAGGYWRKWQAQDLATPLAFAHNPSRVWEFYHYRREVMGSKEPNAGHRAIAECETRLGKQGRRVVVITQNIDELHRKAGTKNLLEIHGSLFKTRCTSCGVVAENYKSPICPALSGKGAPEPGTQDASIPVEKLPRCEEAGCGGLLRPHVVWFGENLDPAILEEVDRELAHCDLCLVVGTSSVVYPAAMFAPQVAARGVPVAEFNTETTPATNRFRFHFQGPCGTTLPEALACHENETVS
For the compound `CCCC#Cc1ccc([C@@H]2[C@@H](CO)N3CCCCN(S(=O)(=O)Cc4ccccc4)C[C@@H]23)cc1`, the result was inactive. The same measure for `COc1ccc(S(=O)(=O)Nc2ccc3c(c2)CC(=O)N([C@@H](C)CO)C[C@@H](C)[C@H](CN(C)S(=O)(=O)c2ccc(C)cc2)O3)cc1`: “inactive”; for `Cc1ccc(S(=O)(=O)Nc2ccc3c(c2)C(=O)N([C@@H](C)CO)C[C@H](C)[C@@H](CN(C)Cc2ccc(C(F)(F)F)cc2)OCCCC[C@H](C)O3)cc1`: “inactive”. The same measure for `C[C@H](CO)N1C[C@H](C)[C@H](CN(C)C(=O)NC2CCCCC2)Oc2cc(/C=C/c3ccccc3)ccc2S1(=O)=O`: “inactive”; for `Cc1cccc(S(=O)(=O)N2CCCCN3[C@@H](CO)[C@H](c4ccc(-c5ccccc5)cc4)[C@@H]3C2)c1`: “inactive”; for `C[C@@H]1CCCCO[C@@H](CN(C)C(=O)Nc2ccc(C(F)(F)F)cc2)[C@H](C)CN([C@H](C)CO)C(=O)c2cc(NS(=O)(=O)c3ccc(Cl)cc3)ccc2O1`: “inactive”.

For `O=C(C[C@H]1CC[C@H]2[C@@H](COC[C@@H](O)CN2Cc2cccc(Cl)c2)O1)N1CCCCC1`, the compound was called inactive. Under `CC(C)NC(=O)Nc1ccc2c(c1)C(=O)N([C@H](C)CO)C[C@H](C)[C@H](CN(C)Cc1ccc(-c3ccccc3)cc1)O2` stands “inactive”.

In the case of `O=C(O)[C@@H]1[C@@H](CO)[C@@H]2Cn3c(ccc(-c4ccccc4F)c3=O)[C@@H]2N1Cc1ccccc1`, the compound was classed as inactive. Under `C[C@@H]1CN([C@@H](C)CO)C(=O)c2cc(NS(=O)(=O)c3ccccc3)ccc2O[C@@H](C)CCCCO[C@@H]1CN(C)S(=O)(=O)c1ccc(F)cc1` stands “inactive”; under `CS(=O)(=O)Nc1ccc2c(c1)[C@H]1C[C@@H](CC(=O)NCCc3ccccc3)O[C@@H](CO)[C@H]1O2`, “inactive”. Under `C[C@H]1CN([C@@H](C)CO)C(=O)CCCn2nncc2CO[C@@H]1CN(C)C(=O)CCCN(C)C` stands “inactive”; under `C[C@H]1CN([C@@H](C)CO)C(=O)c2ccccc2-c2ccccc2CO[C@H]1CN(C)Cc1ccccc1C(F)(F)F`, “inactive”. For `O=S(=O)(N[C@H]1CC[C@H](CCn2cc(-c3cccc(F)c3)nn2)O[C@H]1CO)c1ccc(F)cc1`, the result was inactive. Under `O=C(NCC[C@H]1CC[C@H](NS(=O)(=O)c2cccc(F)c2)[C@@H](CO)O1)C1CCOCC1` stands “inactive”. Under `COc1ccc(S(=O)(=O)Nc2ccc3c(c2)C(=O)N([C@@H](C)CO)C[C@H](C)[C@H](CN(C)S(=O)(=O)c2ccc(Cl)cc2)OCCCC[C@@H](C)O3)cc1` stands “inactive”. Under `COc1ccc(S(=O)(=O)N(C)C[C@H]2OCCCC[C@H](C)Oc3ccc(NS(=O)(=O)c4ccc(C)cc4)cc3C(=O)N([C@H](C)CO)C[C@@H]2C)cc1` stands “inactive”; under `O=C(NCC[C@H]1CC[C@H](NC(=O)C2CC2)[C@H](CO)O1)c1cc(Cl)cc(Cl)c1`, “inactive”; under `COc1ccc(C#Cc2ccc([C@H]3[C@@H](CO)N4C(=O)CN(C(=O)c5cccnc5)C[C@H]34)cc2)cc1`, “inactive”.

In the case of `COc1ccc(-c2cnc3c(c2)C(=O)N([C@@H](C)CO)C[C@H](C)[C@@H](CN(C)Cc2ccc(C(=O)O)cc2)O3)cc1`, the result was inactive.

In the case of `COc1ccc(S(=O)(=O)N(C)C[C@H]2OCCCC[C@@H](C)Oc3ccc(NS(=O)(=O)c4ccc(F)cc4)cc3C(=O)N([C@@H](C)CO)C[C@@H]2C)cc1`, the call was inactive. The same measure for `C[C@@H]1CN([C@H](C)CO)C(=O)Cc2cc(NS(=O)(=O)c3ccccc3)ccc2O[C@H]1CN(C)Cc1ccc(Cl)c(Cl)c1`: “inactive”; for `COc1ccc(S(=O)(=O)N(C)C[C@H]2OCCCC[C@H](C)Oc3ccc(NS(=O)(=O)c4ccc(Cl)cc4)cc3C(=O)N([C@@H](C)CO)C[C@H]2C)cc1`: “inactive”. The same measure for `COc1ccccc1-c1ccc2c(c1)O[C@H](CN(C)S(=O)(=O)c1ccccc1)[C@@H](C)CN([C@@H](C)CO)S2(=O)=O`: “inactive”; for `C[C@@H]1CN([C@@H](C)CO)S(=O)(=O)c2ccc(C#Cc3cccc(F)c3)cc2O[C@H]1CN(C)S(=O)(=O)c1ccccc1F`: “inactive”. With `Cc1ccc(S(=O)(=O)Nc2ccc3c(c2)C(=O)N([C@@H](C)CO)C[C@H](C)[C@@H](CN(C)S(=O)(=O)c2ccccc2)OCCCC[C@@H](C)O3)cc1`, the result was inactive. Under `CCS(=O)(=O)N1CC2(CN(Cc3cccc(Cl)c3)[C@H](CO)c3c2c2ccc(OC)cc2n3C)C1` stands “inactive”. `C[C@@H]1CN([C@H](C)CO)C(=O)c2cc(C#CCN(C)C)cnc2O[C@H]1CN(C)Cc1ccncc1`: the compound was classed as inactive.
